Assay [1] in a line: qHTS assay to identify small molecule agonists of the estrogen receptor alpha (ER-alpha) signaling pathway in the presence of an antagonist - cell viability counter screen (AID 1259386). Also: nearly all actives have a fitted effect of over 30% in size. Also: potency is read from the fitted curve at half-maximal effect. The note with it: VM7Luc4E2 viability, CellTiter-Fluor fluorescence, 22 h; series mostly up to 92.4 µM. The procedure, abridged: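 VM7Luc4E2 cells (endogenous full-length ER-alpha, 4×ERE-luciferase) were held 5 days in phenol red-free medium with 10% charcoal-stripped FBS, plated, then given 10.0nM ICI-182,780 and compounds at 15 concentrations for 22hr at 37C; viability read by CellTiter-Fluor fluorescence.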
In general terms: qHTS replaces the single test concentration by a dilution series.

The target of assay [2] is Progesterone receptor (Homo sapiens) (UniProt P06401). Nature of the assay: qHTS assay to identify small molecule agonists of the progesterone receptor (PR) signaling pathway (AID 1346784; calls by dose curve; also: nearly all actives have a fitted effect of over 30% in size). As to conditions: PR-UAS-bla HEK293T, beta-lactamase FRET ratio, 16 h; series mostly up to 92.4 µM. The procedure, abridged:
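Beta-lactamase reporter read-out: after 16 hr compound treatment at 37C and a further 2 hr at room temperature with LiveBLAzer B/G FRET substrate, fluorescence was measured in PR-UAS-bla HEK 293T cells grown in 2% charcoal-stripped serum.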

Assay [3] has the same target. Kind of assay: qHTS assay to identify small molecule antagonists of the progesterone receptor (PR) signaling pathway (AID 1346795; active = well fitted inhibition curve with a large enough effect in the signal ratio in the repeat runs, not every such curve was filed as active; the % refers to the signal ratio; also: potency is read from the fitted curve at half-maximal effect). As to conditions: PR-UAS-bla HEK293T, beta-lactamase FRET ratio, 16 h; series mostly up to 92.4 µM. The procedure, abridged: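 Read-out is fluorescence from the LiveBLAzer B/G FRET substrate, cleaved by a UAS-controlled beta-lactamase in PR-UAS-bla HEK293T cells after 16 hr exposure to compound plus 1 nM promegestone (final), followed by 2 hr at room temperature.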

Assay [4] is described as follows: qHTS assay to identify small molecule antagonists of the progesterone receptor (PR) signaling pathway - cell viability counter screen (AID 1346798). Also: nearly all actives have a fitted effect of over 50% in size. The note with it: PR-UAS-bla HEK293T viability, CellTiter-Glo luminescence, 16 h; series mostly up to 92.4 µM. The procedure, abridged: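 HEK293T PR-UAS-bla, 2% charcoal-stripped FBS; 4 hr pre-plate; cpd + R5020, 16 h 37C; LiveBLAzer read first; then CellTiter-Glo 30 min RT, luminescence.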

The nature of assay [5]: qHTS assay to identify small molecule antagonists of the TGF-beta/Smad signaling pathway - cell viability counter screen (AID 1346824). Also: nearly all actives have a fitted effect of over 50% in size. As to conditions: SBE-bla HEK293T viability, CellTiter-Glo luminescence; series mostly up to 76.8 µM. The procedure, abridged: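 Cytotoxicity counter-screen run in the same wells as the beta-lactamase Smad reporter read: CellTiter-Glo luminescence after 30 min at room temperature. HEK 293T SBE-bla cells had 5 hr compound exposure at 37 C with TGF-beta1 (0.25 ng/mL stock).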

A short description of assay [6]: qHTS assay to identify small molecule agonists of the TGF-beta/Smad signaling pathway - cell viability counter screen (AID 1346829). Also: top concentration of the series differs between compounds; nearly all actives have a fitted effect of over 45% in size. The note with it: SBE-bla HEK293T viability, CellTiter-Glo luminescence, 5 h; series mostly up to 76.8 µM. Summed up:
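SBE-bla HEK 293T cells plated overnight, compound exposure 5 hr at 37 C. Viability read in the same wells by CellTiter-Glo luminescence after 30 min at room temperature, following the beta-lactamase read.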

Assay [7] in a line: qHTS assay to identify small molecule agonists of the TGF-beta/Smad signaling pathway (AID 1346859; active = well fitted activation curve with a large enough effect in the signal ratio in the repeat runs, not every such curve was filed as active; the % refers to the signal ratio). The note with it: SBE-bla HEK293T, TGF-beta/Smad beta-lactamase reporter, 5 h; series mostly up to 76.8 µM. Summed up: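 SBE-bla HEK 293T, 4,000 cells/well, plated o/n; cpd in DMSO, 5 hr, 37 C/5% CO2; B/G FRET substrate 2 hr RT; ex 405, em 460/530 nm.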
Assay [8] deals with Thyrotropin-releasing hormone receptor (Homo sapiens) (UniProt P34981). Nature of the assay: qHTS assay to identify small molecule antagonists of the thyrotropin-releasing hormone receptor (TRHR) signaling pathway (AID 1346877; active = well fitted inhibition curve with a large enough effect in the repeat runs, not every such curve was filed as active). The note with it: TRHR-HEK293, TRH-induced calcium fluorescence, antagonist mode; series mostly up to 51.3 µM. The procedure, abridged: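 TRHR-expressing HEK293 cells were seeded, cultured 18 h at 37 °C, then loaded with calcium dye for 2 h. Compounds were pre-incubated 5 min at room temperature before 1 nM TRH (final) was added, and kinetic fluorescence was recorded for 3 min.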

The target is the same in assay [9]. Kind of assay: qHTS assay to identify small molecule agonists of the thyrotropin-releasing hormone receptor (TRHR) signaling pathway (AID 1346891; calls by dose curve). As to conditions: TRHR-HEK293 calcium fluorescence, agonist mode; series mostly up to 57.6 µM. Summed up: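 Intracellular calcium rise, read as fluorescence every second for 3 min, served as the agonist signal in dye-loaded HEK293 cells expressing TRHR; each compound ran at 15 concentrations in triplicate.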

The nature of assay [10]: qHTS assay to identify small molecule agonists of the progesterone receptor (PR) signaling pathway - cell viability counter screen (AID 1346799; calls by dose curve; also: nearly all actives have a fitted effect of over 45% in size; also: potency is read from the fitted curve at half-maximal effect). The note with it: PR-UAS-bla HEK293T viability, CellTiter-Glo luminescence, 16 h; series mostly up to 92.4 µM. The procedure, abridged: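 Luminescence from CellTiter-Glo, added after the beta-lactamase FRET read in the same wells, gave cytotoxicity in PR-UAS-bla HEK293T cells treated with compounds for 16 hr at 37C.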

Results filed as inconclusive are left out. Calls of active or inactive are those of the source. Unless noted, calls follow the shape of the dose curve; as a rule, active = well fitted curve in the direction sought with a large enough effect in the repeat runs; inconclusive = weak or mixed curves; inactive = no such curve, though single readings can be large; an effect the other way counts as inactive or inconclusive.

Chain of Thyrotropin-releasing hormone receptor (Homo sapiens) (P34981 whole entry, looked up): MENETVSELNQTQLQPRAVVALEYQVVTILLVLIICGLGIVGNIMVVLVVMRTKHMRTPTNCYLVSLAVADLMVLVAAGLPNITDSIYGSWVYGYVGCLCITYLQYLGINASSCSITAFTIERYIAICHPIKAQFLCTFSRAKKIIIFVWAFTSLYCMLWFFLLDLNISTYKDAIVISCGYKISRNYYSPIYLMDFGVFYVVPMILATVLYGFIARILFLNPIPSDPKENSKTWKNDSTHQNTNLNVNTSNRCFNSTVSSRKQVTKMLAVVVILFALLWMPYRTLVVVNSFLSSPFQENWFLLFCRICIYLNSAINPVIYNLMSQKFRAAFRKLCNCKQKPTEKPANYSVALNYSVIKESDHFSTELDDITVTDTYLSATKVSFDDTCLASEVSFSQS
Chain of Progesterone receptor (Homo sapiens) (P06401 whole entry, looked up): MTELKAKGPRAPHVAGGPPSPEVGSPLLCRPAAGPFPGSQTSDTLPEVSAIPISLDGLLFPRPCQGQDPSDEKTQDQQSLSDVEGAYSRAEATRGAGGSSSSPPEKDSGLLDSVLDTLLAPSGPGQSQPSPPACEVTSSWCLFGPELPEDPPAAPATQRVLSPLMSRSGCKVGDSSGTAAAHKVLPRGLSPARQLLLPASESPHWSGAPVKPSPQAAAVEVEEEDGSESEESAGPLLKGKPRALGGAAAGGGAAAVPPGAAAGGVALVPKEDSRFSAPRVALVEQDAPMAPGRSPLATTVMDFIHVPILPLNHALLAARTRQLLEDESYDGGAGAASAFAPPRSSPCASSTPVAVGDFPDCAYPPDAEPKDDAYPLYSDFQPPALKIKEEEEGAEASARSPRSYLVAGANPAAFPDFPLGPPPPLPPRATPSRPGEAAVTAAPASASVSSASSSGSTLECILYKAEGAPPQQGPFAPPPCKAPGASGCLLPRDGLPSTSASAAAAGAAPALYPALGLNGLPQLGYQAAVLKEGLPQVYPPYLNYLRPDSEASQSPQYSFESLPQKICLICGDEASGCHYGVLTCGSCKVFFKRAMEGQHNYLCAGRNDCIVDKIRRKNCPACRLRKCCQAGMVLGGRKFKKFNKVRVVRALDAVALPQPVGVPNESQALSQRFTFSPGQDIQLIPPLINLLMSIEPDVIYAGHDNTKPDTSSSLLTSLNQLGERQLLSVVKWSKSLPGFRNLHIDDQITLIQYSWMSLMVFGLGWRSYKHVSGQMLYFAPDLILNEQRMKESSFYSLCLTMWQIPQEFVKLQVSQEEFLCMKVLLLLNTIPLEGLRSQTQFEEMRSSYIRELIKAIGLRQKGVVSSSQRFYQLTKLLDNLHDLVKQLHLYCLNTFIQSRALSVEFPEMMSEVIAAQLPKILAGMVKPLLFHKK

On to `COc1cc(C)c(Cc2cnc(N)nc2N)cc1OC`, for which the Potency entry in assay [1], in assay [2], in assay [3] and in assay [4] was “inactive” in each case. Moreover, the result in assay [5], in assay [6], in assay [7], in [8] and in assay [9] was inactive.

With `COC(=O)/C=C/C(C)=C\C=C\C(C)=C\C=C\C=C(C)\C=C\C=C(C)\C=C\C(=O)O`, the Potency result in assay [1], in assay [2], in [3] and in assay [10] was “inactive” throughout. Besides, the compound was classed as inactive in assay [5], in assay [6], in assay [7], in assay [8] and in assay [9].

For `Cc1ccccc1CCO`, the Potency result in assay [1], in [2], in assay [3] and in [10] was “inactive” throughout. In addition, the outcome in assay [5], in [6], in assay [7], in [8] and in assay [9] was inactive.

Take `Cc1ccc2ccccc2c1[N+](=O)[O-]`: the Potency result in [1], in assay [2], in assay [3] and in assay [4] was “inactive” each time. In addition, the call in assay [5], in assay [6], in assay [7], in [8] and in assay [9] was inactive.

As to `O=c1[nH]nc(-c2ccc([N+](=O)[O-])o2)o1`, the Potency in [1] is 54.5 µM (active). The Potency result in assay [2], in [3] and in assay [4] was “inactive” each time. Besides, the call in assay [5], in assay [6], in assay [7], in assay [8] and in assay [9] was inactive.

Consider `COc1ccc(C(=O)c2ccc(C)cc2)c(O)c1`, for which the Potency result in assay [1], in assay [2] and in [4] was “inactive” in each case. Further, the Potency in [3] was 19.5 µM (active). For the same compound, the compound was classed as inactive in assay [6], in assay [8] and in assay [9].

With `CC/C=C/CCO`, the Potency entry in assay [1], in assay [2] and in [3] was “inactive” in each case. Further, the Potency in [10] is 19.7 µM (active). Further, the outcome in assay [5], in assay [6], in assay [7], in assay [8] and in [9] was inactive.

Consider `CCC(=O)O[C@@H]1C[C@H]2CC[C@]1(C)C2(C)C`, for which the Potency result in assay [1], in assay [2], in assay [3] and in [4] was “inactive” in each case. Also, the compound was called inactive in [6], in assay [7], in assay [8] and in assay [9].

For `C=CCCC`, the Potency entry in [1], in assay [2], in [3] and in [10] was “inactive” each time. Besides, the compound was classed as inactive in [5], in [6], in assay [7], in assay [8] and in assay [9].

Regarding `CCCCCC1CCC(=O)O1` (centres undefined), the Potency result in [1], in [2], in assay [3] and in assay [4] was “inactive” each time. Besides, the call in assay [5], in [6], in [7], in [8] and in assay [9] was inactive.

For `Cc1c(N=C=O)cccc1N=C=O`, the Potency result in assay [1], in assay [2], in assay [3] and in assay [10] was “inactive” throughout. Moreover, the result in assay [5], in assay [6], in assay [7], in assay [8] and in assay [9] was inactive.

On to `CCCCCCC/C=C/C=O`, for which the Potency result in [1], in [2] and in assay [3] was “inactive” in each case. Moreover, the outcome in assay [6], in assay [7], in assay [8] and in assay [9] was inactive.

As for `C[C@@H](O)[C@H]1C(=O)N2C(C(=O)O)=C(S[C@@H]3CN[C@H](CNS(N)(=O)=O)C3)[C@H](C)[C@H]12`, the Potency result in assay [1], in [2], in assay [3] and in assay [10] was “inactive” each time. Besides, the compound was classed as inactive in assay [6], in [7], in assay [8] and in [9].

As to `Cc1c(-c2cccnc2)c2ccccc2n1CCCCC(=O)O`, the Potency result in [1], in assay [2], in assay [4] and in assay [10] was “inactive” in each case. The compound was classed as inactive in [5], in assay [6], in assay [8] and in assay [9].

The values above are taken from PubChem BioAssay (Tox21).
